# GRP78 ERSR act = qHTS for Inducers of the Endoplasmic Reticulum Stress Response (ERSR) in Human Glioma: qHTS; AID 602332, 2012; U87-MG GRP78 promoter luciferase reporter, 16 h; 420,000 tested, 0.02% active; Potency, µM, usual class: activators; active = well fitted activation curve with a large enough effect; inconclusive = small, poorly fitted or top-dose-only effect; inactive = no such curve, though single readings can be large or run the other way; note: series mostly up to about 76 µM; nearly all actives have a fitted effect of over 35% in size
#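 Stably transfected U87-MG human glioma cells carrying a GRP78-based luminescent sensor were seeded at 1000 cells/well, pin-dosed with compounds and incubated 16 h. Luciferase reagent was then added, and end-point luminescence was read after 10 min at room temperature.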
# TRHR enhancer = qHTS for Small Molecule Agonists and Allosteric Enhancers of Human TRH Receptor: Primary Screen for Enhancers. Thyrotropin-releasing hormone receptor (Homo sapiens), P34981. TRHR cells, fluo-8 calcium fluorescence, EC20 TRH enhancement. enhancement, % at 2 µM. 360,000 tested, 0.66% active; in the data active = enhancement above about 30%
# Target sequence (P34981 whole entry, looked up): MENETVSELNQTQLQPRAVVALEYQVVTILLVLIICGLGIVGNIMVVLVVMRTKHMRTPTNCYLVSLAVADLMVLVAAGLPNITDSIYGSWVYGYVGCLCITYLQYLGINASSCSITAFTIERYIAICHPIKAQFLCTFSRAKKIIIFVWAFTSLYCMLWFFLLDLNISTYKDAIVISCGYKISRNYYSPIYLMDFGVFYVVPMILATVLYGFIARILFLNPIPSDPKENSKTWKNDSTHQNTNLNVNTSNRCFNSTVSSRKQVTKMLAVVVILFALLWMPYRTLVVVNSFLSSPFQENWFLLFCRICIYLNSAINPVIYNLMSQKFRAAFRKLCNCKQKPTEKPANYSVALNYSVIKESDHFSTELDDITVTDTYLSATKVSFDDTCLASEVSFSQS
#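 TRHR-expressing cells loaded with fluo-8 calcium dye were read kinetically (ex 480/em 530) during compound addition, then stimulated with an EC20 of TRH (10 nM final). Enhancement of the Gq-mediated intracellular calcium response was scored.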
# TRHR agonist = qHTS for Small Molecule Agonists and Allosteric Enhancers of Human TRH Receptor: Primary Screen for Agonists; Thyrotropin-releasing hormone receptor (Homo sapiens), P34981; 360,000 tested, 0.18% active; activation, % at 2 µM; TRHR cells, calcium flux fluo-8, FDSS agonist mode
#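 Read-out: compound-evoked intracellular calcium rise in TRHR cells, fluo-8 dye, kinetic FDSS fluorescence at 1 s/cycle following a 10-cycle baseline. Cells cultured overnight before dye loading (30 min–1.5 h, RT).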
# D1 antagonist = Antagonist of Human D 1 Dopamine Receptor: qHTS; D(1A) dopamine receptor (Homo sapiens), P21728; HEK293 TREx D1 cells, calcium flux, dopamine EC80; stronger effect = lower value; activity change, negative = inhibition, % at 10 µM; 360,000 tested, 3.2% active; AID 504652, 2011; in the data active = activity change below about -30%
#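 Antagonism measured as reduced calcium response to an EC80 dopamine addition following 180 s compound pre-read; cells were inducible HEK293 Trex D1 plated overnight at 30 C, read kinetically at 1 cycle/sec.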
# D1 ag = Allosteric Agonists of the Human D1 Dopamine Receptor: qHTS | 360,000 tested, 1% active | D(1A) dopamine receptor (Homo sapiens), P21728 | activation, % at 2 µM | HEK293 T-REx D1 cells, calcium flux, agonist mode
#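 Tetracycline-induced HEK293 TREx D1 cells, force-coupled to calcium signalling, were dye-loaded with a no-wash calcium kit. Compound was pin-added after a 10 s baseline. Fluorescence was read kinetically at 1 cycle/s for 180 s, with calcium rises flagged as agonism.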
# D1 potentiator = Potentiators of Human D1 Dopamine Receptor: qHTS; D(1A) dopamine receptor (Homo sapiens), P21728; HEK293 TREx D1 cells, calcium flux, dopamine EC20 potentiation; potentiation, % at 10 µM; 360,000 tested, 0.036% active; AID 504651, 2011; in the data active = potentiation above about 30%
# A number is an active result; n = inactive; u = inconclusive; x = not tested or not shown; ! = not confirmed by another sample. Hits are enriched below; roughly 4% of the tested compounds scored in any of these assays. Cut-off read from the data, not from the text of the source, unless noted: active = activation above about 30%; inactive = the rest.
SMILES,GRP78 ERSR act,TRHR enhancer,TRHR agonist,D1 antagonist,D1 ag,D1 potentiator
O=c1[nH]c2ccc(NCc3ccc(-c4cccc(Cl)c4)o3)cc2[nH]1,n,n,n,n,37,n
COc1cccc(CN2CC(C(=O)NCc3ccc(Cl)s3)CCC2=O)c1 (configuration not stated),n,n,n,n,n,n
O=C1NC(=O)C(c2ccccc2[N+](=O)[O-])=C1Nc1ccc(O)c(Cl)c1,n,n,n,-38,n,n
CSc1ccc(CCNC(=O)CCCn2nc(C)c3sc4ccccc4c3c2=O)cc1,n,n,n,-69,n,n
CCN(CC)c1nc2c(c(=O)[nH]c(=O)n2C)n1CCOc1ccccc1,n,n,n,n,n,35.0
Cn1cc(C(F)(F)F)nc1-c1ccc(OC[C@@H](O)CNCCOc2ccc(O)c(C(N)=O)c2)cc1,n,x,x,x,x,x
Clc1ccc(-c2cc(COc3ccccc3)on2)cc1,n,n,n,n,35,n
CCn1cc(Br)c(C(=O)Nc2ccccc2C(=O)OC)n1,n,n,n,-36.4,n,n
Cc1cc(=O)n(CC(=O)N2CCN(c3ccccc3F)CC2)c2c1c(C)nn2C,n,n,n,-30,n,n
N#C/C(=C(/O)c1ccc(F)cc1)c1nc2ccccc2s1,n,n,n,n,n,n
COc1ccc(/C=N/NC(=O)CNC(=O)c2ccc3c(c2)OCCO3)c(C(=O)O)c1OC,n,30,n,n,n,n
COc1ccc(OC)c(NC(=O)Nc2ccc(Cl)cc2)c1,n,n,n,-43,n,n
CCN1CCc2c(sc(NC(=O)c3ccc(S(=O)(=O)N(CCOC)CCOC)cc3)c2C(N)=O)C1,n,n,n,n,n,n
CC(Oc1ccc(Cl)cc1)C(=O)NCCCn1ccnc1 (configuration not stated),n,n,n,n,n,n
COc1ccccc1N1CCN(C(=O)C2C3C=CC4(CN(Cc5ccccc5Cl)C(=O)C24)O3)CC1 (configuration not stated),n,n,n,-35,n,n
O=C(O)CCN(Cc1ccccc1)S(=O)(=O)c1ccc(Cl)cc1F,n,n,n,-37.9,n,n
O=C(N/N=C/c1ccc(Cl)cc1Cl)c1ccncc1,n,n,n,n,n,n
O=C(NCCSC1CCCCC1)c1ccccc1,n,n,n,-77.4,n,n
CN(C)c1ccc(/C=C2\Cc3ccccc3C2=O)cc1,n,x,x,x,x,x
CN1CCN(c2ncnc3c2cnn3-c2ccc(Cl)cc2)CC1,n,n,n,-54,n,n
Cc1cc(C)n2nc(SCC(=O)N/N=C/c3cccc(Br)c3)nc2n1,n,n,n,n,n,n
O=C(CNC(=O)C1COc2ccccc2O1)N/N=C\c1cccc(O)c1 (configuration not stated),n,n,n,n,n,n
CCCOc1cccn2c(N(C)C(=O)c3ccccc3F)c(CC)nc12,n,x,x,x,x,x
CN1CCC(N(C)S(=O)(=O)c2ccc(Cl)cc2)CC1,n,35,n,n,n,n
Cc1ccc2c(Sc3ccccc3)c(C(=O)NCc3ccccc3F)[nH]c2c1,n,n,n,-43.9,n,n
C=CCn1c(=N)n(CC(=O)c2ccc(Br)cc2)c2ccccc21,n,n,n,n,n,n
Cc1cccc2cc(CN(Cc3ccco3)C(=O)c3ccncc3)c(=O)[nH]c12,n,n,n,-70,n,n
O=c1cc(CSc2nc3ccccc3c(=O)[nH]2)c2ccc(O)cc2o1,n,n,n,-37.3,n,n
Cc1ccc(CNC(=O)Cn2c(SCC(=O)Nc3ccc(F)cc3)nc3ccccc32)cc1,n,n,n,n,n,n

# Compound activity as filed in PubChem BioAssay.
